The values below come from the supplement of paper PMC6555819.

The test system of one assay is RARb homodimer (NR concentration 270 nM). Description: PBM binding z-score (relative to random genomic background probes); higher = stronger binding; sequences stand for … in GC…GCGATTGACAGCGTAGAATGAAGG
The essentials: (§1)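 Antibodies against each partner of ligand-free nuclear receptor dimers (one per run) detected binding on custom Agilent 4×180K protein-binding microarrays after 1 h incubation. The double-stranded probes had 34-nt variable regions carrying direct-repeat seeds, single-nucleotide variants, half-site ablations and random human genomic background sequences. Binding z-scores, from regression-normalized fluorescence, use the random background probes as reference.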
For the sequence ATACCAAGGTGATCGTGAGGTCTTTGATACTAAC, the PBM binding z-score worked out at 0.992.

In turn, CCTAGCAGGCAAATCTGGGTCACTCAAGGCTTGA returned a PBM binding z-score of 1.85.

ATCTCTAGGTAAGACTCAGTTCAGTGCAGAACGC registered a PBM binding z-score of 0.696.

The sequence CCTCGGAGGATAGAAGGTCAGAGCTGTCCGCTTT returned a PBM binding z-score of 2.9.

Regarding CCAGACAGGTGAAAGGTTACTCAGTCTGGTACGC, the PBM binding z-score was 1.91.

Take GCTTATAGATCAAGGTTAAGAAAGACTAAGCTAA: the PBM binding z-score came out at 0.33.

Regarding GCTGCTAGGTCAGGTTAGTCAGCTAACGGGTACG, the PBM binding z-score came out at 2.62.

As to TCATATAGGTAAAGGTCAAAGTCGAACGATATGA, the PBM binding z-score worked out at 4.51.

As to CCTGCTAGGTCAATGGTCACCTAAAGCAGCTCGC, the PBM binding z-score turned out to be 3.18.

Take GCAAACAGGTGAAACGCAGGTAACTCAGGGTGGC: the PBM binding z-score worked out at 0.0626.

For the sequence ATCGAAAAGTCGTGAGGTGAGTATACAGAAAGGC, the PBM binding z-score was determined as 0.17.

The sequence AATACAGGGTCATCGAAGGCCAGAGTACGCACAG displayed a PBM binding z-score of 3.74.

In turn, CCTACTGGGCCGAAGGTCATTGATTCCAATGCTC had a PBM binding z-score of 3.08.

As for CTTACTGGGCCAAGGTCATTGATCAGTCAAAGCA, the PBM binding z-score stood at 3.49.

For CAGCCTAGGTCAGGGCCAGTATAGGAGGAACGTT, the PBM binding z-score came out at 2.58.

Regarding AGCGAAAGGTCGACGAGGTGAGTATACACCGTTT, the PBM binding z-score worked out at 2.99.

Take GCTAGCAGGCCATTTAGGTCACTCAATGACGGGC: the PBM binding z-score is 2.27.

In turn, ACTAGCAGGCCAACGGTCACTCAAGATTAGTCCG came in with a PBM binding z-score of 1.57.

CGTCCAAGGTCATAGGACGTCAGTGAAGACAGAT had a PBM binding z-score of 3.37.

With CCTCGGAAGACAGAAGGTCAGAGCTGTCCGCTTT, the PBM binding z-score is 3.01.

For GCATATAGGTAATACAAGGCGAAAGTCCGATTGT, the PBM binding z-score was -0.287.

Regarding GCAGACAGGTGATACGCAGGTAACTCAGGGTGGC, the PBM binding z-score was -0.38.

AGGATGAGGTTATTAAGATCAGGGAATTGCGGTC registered a PBM binding z-score of 1.49.

As for CCGACTGGGGCATAAGGTTATCATAAGCCAGCCC, the PBM binding z-score amounted to 1.53.

ACAGACCGGTGATGAAGGTAACTCAGGCTATCAT showed a PBM binding z-score of -0.0627.

In turn, CGAACTAGGACAGAACAGGACAGTGAAGGATGAT came in with a PBM binding z-score of 0.214.

CGTCCAAGGTCACAGGTCAGTGAAGAGATGACGG returned a PBM binding z-score of 5.03.

The sequence CTCGAAAGGTCGGTTGAGGTGTGTATACGGATAA yielded a PBM binding z-score of 1.73.

The sequence CGAACTAGGTCAAGCACAGTGAATCTCCGCACGC yielded a PBM binding z-score of 2.96.

ATAGAAAGGTCGTGAGGTGAGTATACAGAAAGGC displayed a PBM binding z-score of 3.32.

Sequence TCAGACAGGTGAGGGTAACTCAGGTACGCAGTCG registered a PBM binding z-score of 0.992.

In the case of CCTATTAGTTCACCATAAGGGCAACCGAAGCTCG, the PBM binding z-score was 3.48.

AATACAGGGTCACTAGGCCAGAGTTGGTACGAAT registered a PBM binding z-score of 3.56.

CCTACTGGGCCAAAAAGGTCATTCATGCCGATAA gave a PBM binding z-score of 4.58.

Sequence CAAACTAGGTCAAGGTCAAAATCGGTTTGTGCCA displayed a PBM binding z-score of 4.77.

With AGAATGAGGTTATACGTAGATCATGGAAGAAAGT, the PBM binding z-score is 1.02.

With GCTTACGGGCCAAAGGTTATAGCATGAATAGAAT, the PBM binding z-score stood at 1.29.

TCGAGTTGGTTAGGGGCATTCAGAATGGCGTCGA had a PBM binding z-score of 0.661.

For the sequence TATACAGGGTCAAAGGCGAGAGTACGAATGTCGA, the PBM binding z-score came out at 3.17.

In the next assay the test system is RARg:RXRa (NR concentration 270 nM, RXRa partner concentration 90 nM). Described as above. The essentials:
as §1
Regarding ATACCAAGGTGATCGTGAGGTCTTTGATACTAAC, the PBM binding z-score turned out to be 0.797.

With CCTAGCAGGCAAATCTGGGTCACTCAAGGCTTGA, the PBM binding z-score was determined as 1.

ATCTCTAGGTAAGACTCAGTTCAGTGCAGAACGC had a PBM binding z-score of 0.23.

Consider CCTCGGAGGATAGAAGGTCAGAGCTGTCCGCTTT, for which the PBM binding z-score stood at 2.17.

As to CCAGACAGGTGAAAGGTTACTCAGTCTGGTACGC, the PBM binding z-score came out at 3.02.

Sequence GCTTATAGATCAAGGTTAAGAAAGACTAAGCTAA returned a PBM binding z-score of 0.377.

GCTGCTAGGTCAGGTTAGTCAGCTAACGGGTACG gave a PBM binding z-score of 2.89.

With TCATATAGGTAAAGGTCAAAGTCGAACGATATGA, the PBM binding z-score was determined as 6.35.

On to CCTGCTAGGTCAATGGTCACCTAAAGCAGCTCGC, for which the PBM binding z-score amounted to 3.72.

The sequence GCAAACAGGTGAAACGCAGGTAACTCAGGGTGGC had a PBM binding z-score of 0.796.

As for ATCGAAAAGTCGTGAGGTGAGTATACAGAAAGGC, the PBM binding z-score was 0.561.

Sequence AATACAGGGTCATCGAAGGCCAGAGTACGCACAG returned a PBM binding z-score of 5.74.

CCTACTGGGCCGAAGGTCATTGATTCCAATGCTC yielded a PBM binding z-score of 2.93.

As for CTTACTGGGCCAAGGTCATTGATCAGTCAAAGCA, the PBM binding z-score worked out at 4.

The sequence CAGCCTAGGTCAGGGCCAGTATAGGAGGAACGTT yielded a PBM binding z-score of 3.08.

Take AGCGAAAGGTCGACGAGGTGAGTATACACCGTTT: the PBM binding z-score amounted to 4.23.

Sequence GCTAGCAGGCCATTTAGGTCACTCAATGACGGGC came in with a PBM binding z-score of 1.47.

Consider ACTAGCAGGCCAACGGTCACTCAAGATTAGTCCG, for which the PBM binding z-score is 0.906.

On to CGTCCAAGGTCATAGGACGTCAGTGAAGACAGAT, for which the PBM binding z-score came to 5.58.

As for CCTCGGAAGACAGAAGGTCAGAGCTGTCCGCTTT, the PBM binding z-score was found to be 2.34.

GCATATAGGTAATACAAGGCGAAAGTCCGATTGT gave a PBM binding z-score of 0.107.

Regarding GCAGACAGGTGATACGCAGGTAACTCAGGGTGGC, the PBM binding z-score was -0.066.

Take AGGATGAGGTTATTAAGATCAGGGAATTGCGGTC: the PBM binding z-score was found to be 1.41.

Sequence CCGACTGGGGCATAAGGTTATCATAAGCCAGCCC came in with a PBM binding z-score of 1.8.

For the sequence ACAGACCGGTGATGAAGGTAACTCAGGCTATCAT, the PBM binding z-score was -0.0765.

Turning to CGAACTAGGACAGAACAGGACAGTGAAGGATGAT, the PBM binding z-score amounted to 0.299.

In turn, CGTCCAAGGTCACAGGTCAGTGAAGAGATGACGG showed a PBM binding z-score of 6.75.

In the case of CTCGAAAGGTCGGTTGAGGTGTGTATACGGATAA, the PBM binding z-score was 2.34.

CGAACTAGGTCAAGCACAGTGAATCTCCGCACGC had a PBM binding z-score of 4.27.

ATAGAAAGGTCGTGAGGTGAGTATACAGAAAGGC registered a PBM binding z-score of 4.4.

Consider TCAGACAGGTGAGGGTAACTCAGGTACGCAGTCG, for which the PBM binding z-score turned out to be 0.551.

On to CCTATTAGTTCACCATAAGGGCAACCGAAGCTCG, for which the PBM binding z-score is 4.31.

Consider AATACAGGGTCACTAGGCCAGAGTTGGTACGAAT, for which the PBM binding z-score is 5.2.

Consider CCTACTGGGCCAAAAAGGTCATTCATGCCGATAA, for which the PBM binding z-score was 5.14.

Consider CAAACTAGGTCAAGGTCAAAATCGGTTTGTGCCA, for which the PBM binding z-score worked out at 5.74.

As to AGAATGAGGTTATACGTAGATCATGGAAGAAAGT, the PBM binding z-score stood at 2.06.

Consider GCTTACGGGCCAAAGGTTATAGCATGAATAGAAT, for which the PBM binding z-score is 2.77.

Sequence TCGAGTTGGTTAGGGGCATTCAGAATGGCGTCGA yielded a PBM binding z-score of -0.158.

TATACAGGGTCAAAGGCGAGAGTACGAATGTCGA: the PBM binding z-score came to 5.39.
